Each structure is given as a SMILES string. Structures can show the parent of a compound that is named as a salt. ± gives the standard deviation.

Assay [1] relates to Jurkat. The experiment in a line: mean cell size (FSC-A) relative to DMSO control (fraction of control); higher = larger cells. To be noted: 48 h. The gist of the method: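 Jurkat cells seeded at 600 cells/µl were incubated 1 h, then exposed for 48h to the Enzo Screen-Well FDA Approved Drug Library v2.0 at 25µM in 0.9% (v/v) final DMSO. Drugs that cut counts below 20% of controls were diluted 10-fold and retested, down to 25nM. Cell count and mean cell size (forward scatter area) were read on an Accuri C6 flow cytometer, relative to solvent-only controls. Plates held 6-12 controls; values are means of 3 biological replicates.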

The subject of assay [2] is Jurkat. In words: cell count relative to DMSO control (fraction of control); higher = more cells (less growth inhibition). As to conditions: 48 h.

In turn, `O=NN(CCCl)C(=O)NC1CCCCC1` [Lomustine] (concentration: 25 µM) had a mean cell size in the assay with Jurkat [1] of 1.19 ± 0.07. In the assay with Jurkat [2], the cell count came to 0.287 ± 0.11.

`NS(=O)(=O)Cc1noc2ccccc12` [Zonisamide] (concentration: 25 µM) came in with a mean cell size in the assay with Jurkat [1] of 1 ± 0.05. In addition, the cell count in the assay on Jurkat [2] was 0.561 ± 0.25.

`CN1CCN2c3ncccc3Cc3ccccc3C2C1` (configuration not stated) [Mirtazapine] (concentration: 25 µM) registered a mean cell size in the assay on Jurkat [1] of 0.958 ± 0.033. For the same compound, the cell count with Jurkat [2] was 0.951 ± 0.02.

Take `C[C@@H](O)[C@H]1C(=O)N2C(C(=O)O)=C(S[C@@H]3CN[C@H](CNS(N)(=O)=O)C3)[C@H](C)[C@H]12` [Doripenem] (concentration: 25 µM): in the assay on Jurkat [1], the mean cell size was found to be 0.94 ± 0.011. The same compound registered a cell count in the assay on Jurkat [2] of 0.963 ± 0.12.

`CC(C)NCC(O)c1ccc(O)c(O)c1` (racemic) [(±) Isoproterenol·HCl] (concentration: 25 µM): the mean cell size in the assay on Jurkat [1] came out at 0.981 ± 0.047. This compound showed a cell count with Jurkat [2] of 0.659 ± 0.0053.

`CC(C)(C)NCC(O)c1ccc(O)c(CO)c1` (configuration not stated) [Salbutamol Hemisulfate] (concentration: 25 µM): the mean cell size in the assay with Jurkat [1] amounted to 1.01 ± 0.056. This compound also gave a cell count in the assay on Jurkat [2] of 0.916 ± 0.11.

The compound `COc1cc2ncnc(Nc3ccc(F)c(Cl)c3)c2cc1OCCCN1CCOCC1` [Gefitinib] (concentration: 2.5 µM) registered a mean cell size with Jurkat [1] of 1.04 ± 0.045. For the same compound, the cell count in the assay with Jurkat [2] was 0.736 ± 0.11.

As for `Cc1nc(-c2ccc(OCC(C)C)c(C#N)c2)sc1C(=O)O` [Febuxostat] (concentration: 25 µM), in the assay with Jurkat [1], the mean cell size is 1 ± 0.024. Further, the cell count in the assay on Jurkat [2] was 0.592 ± 0.028.

For the compound `C[C@]12CC[C@@H]3c4ccc(O)cc4CC[C@H]3[C@@H]1CC[C@@H]2O` [Estradiol] (concentration: 25 µM), the mean cell size in the assay on Jurkat [1] was 0.892 ± 0.026. The cell count in the assay on Jurkat [2] turned out to be 0.711 ± 0.1.

Consider `CCCCC1=NC2(CCCC2)C(=O)N1Cc1ccc(-c2ccccc2-c2nnn[nH]2)cc1` [Irbesartan] (concentration: 25 µM), for which the mean cell size in the assay on Jurkat [1] is 0.959 ± 0.06. In the assay on Jurkat [2], this compound came in with a cell count of 0.401 ± 0.013.

In the assay with Jurkat [1], `CN(C)CCC=C1c2ccccc2COc2ccccc21` [Doxepin·HCl] (concentration: 25 µM) gave a mean cell size of 0.978 ± 0.049. Moreover, in the assay on Jurkat [2], the cell count is 0.988 ± 0.13.

In turn, `Cc1nc(Nc2ncc(C(=O)Nc3c(C)cccc3Cl)s2)cc(N2CCN(CCO)CC2)n1` [Dasatinib] (concentration: 2.5 µM) came in with a mean cell size in the assay with Jurkat [1] of 0.8161 ± 0.0028. Moreover, the cell count with Jurkat [2] was 1.03 ± 0.063.

`CCN[C@H]1C[C@H](C)S(=O)(=O)c2sc(S(N)(=O)=O)cc21` [Dorzolamide·HCl] (concentration: 25 µM): in the assay with Jurkat [1], the mean cell size was determined as 0.965 ± 0.04. This compound gave a cell count with Jurkat [2] of 0.675 ± 0.14.

The compound `O=NN(CCCl)C(=O)NCCCl` [Carmustine] (concentration: 25 µM) yielded a mean cell size with Jurkat [1] of 1.066 ± 0.0089. This compound also displayed a cell count with Jurkat [2] of 0.767 ± 0.014.

With `C#CCN[C@@H]1CCc2ccccc21` [Rasagiline Mesylate] (concentration: 25 µM), the mean cell size in the assay on Jurkat [1] was 1.03 ± 0.024. In the assay on Jurkat [2], this compound gave a cell count of 1.01 ± 0.058.

In the assay with Jurkat [1], `CC/C(=C(\c1ccccc1)c1ccc(OCCN(C)C)cc1)c1ccccc1` [Tamoxifen Citrate] (concentration: 25 µM) returned a mean cell size of 0.908 ± 0.015. The cell count with Jurkat [2] amounted to 0.314 ± 0.11.

Values taken from the supplement of paper PMC4709259.
